According to PubChem BioAssay (NCATS):
Several values for one entry are separate records, joined by “and”; a condition that tells them apart may be missing. Equal values may be shown once. Records with an inconclusive call do not appear. Unmarked numbers belong to inactive results. Activity calls are given as the source filed them. Calls follow the shape of the dose curve; as a rule, active = well fitted curve in the direction sought with a large enough effect; inconclusive = small, poorly fitted or top-dose-only effect, or another doubt; inactive = no such curve, though single readings can be large; an effect the other way counts as inactive or inconclusive.

Experiments:
[1] = Viability qHTS for spleen associated tyrosine kinase inhibitor (SYKi) drug resistant MV4-11 cells (AID 1963824); conditions: SYKi-resistant MV4-11 viability, CellTiter-Glo, 72 h; series mostly up to 45 µM; also: nearly all actives have a fitted effect of over 35% in size
In short: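 SYK inhibitor-resistant MV4-11 AML cells, 500 per well, added to predispensed compounds and incubated 72 hr at 37 C, 5% CO2. Viability measured by CellTiter-Glo luminescence after 10 min at room temperature.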

[2] = Cellular viability qHTS for adrenocortical cancer (ACC) cell line SW-13 (AID 1963989); conditions: SW-13 ACC cells viability, CellTiter-Glo, 48 h; activity (max response): hits give low values; also: nearly all actives have a fitted effect of over 65% in size;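 as to activity (max response): cells grown in serum-free medium with ITS supplement; % is scaled to controls: 0 for no effect and ±100 for the full control effect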
In short: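 Compound titrations (up to 46 uM final, in DMSO) were applied to SW-13 cells for 48 h at 37C/5% CO2. Reading used CellTiter-Glo after 20 min at room temperature; fitted curves yielded IC50 and efficacy.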

[3] = Cellular viability qHTS for adrenocortical cancer (ACC) cell line NCI-H295R (AID 1963990); conditions: CellTiter-Glo ATP luminescence, 48 h; series mostly up to 46.1 µM; also: nearly all actives have a fitted effect of over 60% in size
In short: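 Readout: CellTiter-Glo luminescence, 20 min RT. Exposure: 48 h, 37C/5% CO2. Cells: NCI-H295R, ITS-DMEM serum-free. Range: up to 46 uM. Analysis: 4PL fit, IC50 plus efficacy.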
Potency is read from the fitted curve at half-maximal effect.

SMILES | Potency [1] | activity (max response) [2] | Potency [3] | Potency [2]
CCNC(=O)NCCCOc1cccc(CN2CCCCC2)c1 | inactive | -6.89% | inactive | 
Nc1cccc2c1CN([C@H]1CCC(=O)NC1=O)C2=O | inactive | -17.5% | inactive | 
O=C1c2c(O)cccc2Cc2cccc(O)c21 | inactive | 5.31% | inactive | 
COc1cc([C@H]2Oc3cc([C@H]4Oc5cc(O)cc(O)c5C(=O)[C@@H]4O)ccc3O[C@@H]2CO)ccc1O | 18.6 µM (active) | 11.7% and -16.7% | inactive | 
Cc1cc(C)nc(NS(=O)(=O)c2ccc(N)cc2)n1 | inactive | 6.1% | inactive | 
O=c1c(-c2ccc(O)cc2)coc2c([C@@H]3O[C@H](CO)[C@@H](O)[C@H](O)[C@H]3O)c(O)ccc12 | inactive | 3.16% | inactive | 
CN1CCC(=C2c3ccccc3Sc3ccccc32)CC1 | 16.8 µM (active) |  | 8.2 µM (active) | 23.1 µM (active)
CC(=O)O[C@]1(C(C)=O)CC[C@H]2[C@@H]3C=C(Cl)C4=CC(=O)[C@@H]5C[C@@H]5[C@]4(C)[C@H]3CC[C@@]21C | 14.6 µM (active) | -7.85% and -11.2% | inactive | 
CC1=C(/C=C/C(C)=C/C=C/C(C)=C/C(=O)Nc2ccc(O)cc2)C(C)(C)CCC1 | 2.66 µM (active) and 7.42 µM (active) |  | 4.61 µM (active) | 1.84 µM (active)
NCC(=O)Nc1cncc(-c2nn3c(=O)cc(N4CCNCC4)nc3s2)c1 | inactive | -17.3% | inactive | 
CCCCOc1nc(N)c2c(n1)N(Cc1cccc(CN3CCCC3)c1)CC(=O)N2 | 23.5 µM (active) | -4.22% | inactive | 
C[C@]12CC[C@@H]3c4ccc(O)cc4C[C@@H](CCCCCCCCCS(=O)CCCC(F)(F)C(F)(F)F)[C@H]3[C@@H]1CC[C@@H]2O (stereo partly drawn) | inactive | -10.5% | inactive | 
CC(/C=C1\SC(=S)N(CC(=O)O)C1=O)=C\c1ccccc1 | inactive | 4.22% | inactive | 
CC(C)C(C)(C)C(C)(C)C(C)(C)S | 5.45 µM (active) | 7.64% | inactive | 
C[C@@H](C1=C(CCN(C)C)Cc2ccccc21)c1ccccn1 | inactive | -0.59% | inactive | 
C[C@]12CCC(=O)C=C1C=C[C@@H]1[C@@H]2CC[C@@]2(C)[C@H]1CC[C@@]21CCC(=O)O1 | inactive | 8.87% | inactive | 
O=C(/C=C\n1cnc(-c2cc(C(F)(F)F)cc(C(F)(F)F)c2)n1)NNc1ccccn1 | 2.63 µM (active) |  | 3.98 µM (active) | 11.2 µM (active)
Cc1onc(-c2ccccc2)c1-c1ccc(S(N)(=O)=O)cc1 | 14.8 µM (active) | -10.6% and -23.5% | inactive | 
C1=CC2C3C=CC(C3)C2C1 (stereo not drawn) | inactive | 5.69% | inactive | 
NCCS | inactive | 16.9% | inactive | 
CCCCNc1ccc(C(=O)OCCN(C)C)cc1 | inactive | 4.21% | inactive | 
Nc1nc(Nc2ccc3c(c2)CC[C@@H](N2CCCC2)CC3)nn1-c1cc2c(nn1)-c1ccccc1CCC2 | 0.417 µM (active) |  | 10 µM (active) | 14.1 µM (active)
CC(CNC1CCCCC1)OC(=O)c1ccccc1 (stereo not drawn) | inactive | -5.58% | inactive | 

SMILES | Potency [1] | activity (max response) [2] | Potency [3] | Potency [2]
N#Cc1c(N)nc(N)nc1N[C@H](c1nc2c(F)ccc(Cl)c2c(=O)n1-c1cccnc1)C1CC1 | 10.5 µM (active) | -22.7% | 22.4 µM (active) | 
CC1(C)CC[C@]2(C(=O)O)CC[C@]3(C)C(=CC[C@@H]4[C@@]5(C)C[C@@H](O)[C@H](O)C(C)(C)[C@@H]5CC[C@]43C)[C@@H]2C1 | 18.6 µM (active) | -1.16% | inactive | 
c1cnc(N2CCN(Cc3ccc4c(c3)OCO4)CC2)nc1 | inactive | 6.56% | inactive | 
CCOC(=O)NNc1ccc(N(CC)CC(C)O)nn1 (stereo not drawn) | inactive | -8.2% | inactive | 
CC(=O)OC(C)OC(=O)C(C)c1ccc(-c2ccccc2)c(F)c1 (stereo not drawn) | inactive | 9.22% | inactive | 
CC(=O)O[C@]1(C(C)=O)CC[C@H]2[C@@H]3C=C(Cl)C4=CC(=O)CC[C@]4(C)[C@H]3CC[C@@]21C | 11.9 µM (active) | -0.809% | inactive | 
Cc1ccccc1N1CCN(CCc2nnc3n2CCCC3)CC1 | inactive | 9.97% | inactive | 
Cc1cc2nc3ccc(=[N+](C)C)cc-3sc2cc1N | 1.68 µM (active) |  | 5.8 µM (active) | 4.61 µM (active)
C/C(=C(\CCO)SS/C(CCO)=C(\C)N(C=O)Cc1cnc(C)nc1N)N(C=O)Cc1cnc(C)nc1N | inactive | 7.36% | inactive | 
COc1ccc(/C=N/NC(=O)c2ccncc2)cc1OC | inactive | -2.5% | inactive | 
CN(C)C/C=C/C(=O)Nc1ccc(C(=O)N2CCC[C@@H](Nc3ncc(Cl)c(-c4c[nH]c5ccccc45)n3)C2)cc1 | 0.0934 µM (active) |  | 10 µM (active) | 0.251 µM (active)
Cc1c[nH]c2nc(Nc3ccc(N4CCN(C)CC4)c(F)c3)nc(-c3cccc(CC#N)c3)c12 | 0.0059 µM (active) |  | 2.51 µM (active) | 2.24 µM (active)
CC1(C)O[C@@H]2C[C@H]3[C@@H]4CCC5=CC(=O)C=C[C@]5(C)[C@@]4(F)[C@@H](O)C[C@]3(C)[C@]2(C(=O)CO)O1 | 10.6 µM (active) | 4.2% and -2% | inactive | 
N/C(=N\N=C\c1ccc(Cl)cc1)N/N=C/c1ccc(Cl)cc1 | inactive | -4.76% | inactive | 
Cc1cc(-n2c(=O)ccc3cnc4[nH]ccc4c32)ccc1F | 18.6 µM (active) | -19.3% | inactive | 
CS(=O)(=O)Nc1ccc([N+](=O)[O-])cc1Oc1ccccc1 | 14.8 µM (active) | 9.34% and -1.91% | inactive | 
NC(=O)c1cc[n+](CC2=C(C(=O)[O-])N3C(=O)[C@@H](NC(=O)Cc4cccs4)[C@H]3SC2)cc1 | inactive | 11.8% | inactive | 
C/C=C1\NC(=O)[C@H]2CSSCC/C=C\[C@H](CC(=O)N[C@H](C(C)C)C(=O)N2)OC(=O)[C@H](C(C)C)NC1=O | 0.0074 µM (active) |  | 0.0631 µM (active) | 0.0126 µM (active)
Nc1c(I)cc(I)c(C(=O)N(CCC(=O)O)c2ccccc2)c1I | inactive | -3.73% | inactive | 
N#Cc1ccnc(N2C(=O)CC[C@H]2C(=O)N(c2cncc(F)c2)C(C(=O)NC2CC(F)(F)C2)c2ccccc2Cl)c1 (stereo partly drawn) | inactive | 6.42% | inactive | 
COc1ncc(Nc2ncc([C@H](C)N3CCN(S(C)(=O)=O)CC3)cc2-c2nc(C)nc(N)n2)cc1F | 2.35 µM (active) | -5.36% | 0.224 µM (active) | 
CCOc1c(N2CCOCC2)cnn(C)c1=O | inactive | 6.29% | inactive | 
CCOC(=O)O[C@]1(C(=O)OCCl)CC[C@H]2[C@@H]3CCC4=CC(=O)C=C[C@]4(C)[C@H]3[C@@H](O)C[C@@]21C | inactive | 8.33% and -8.79% | inactive | 
